Test results reported in ChEMBL document CHEMBL3988442, “University of Dundee, Small-Polar-MMV Screening Library” (2021).
Among all 48,000 compounds or so, about 13,000 (27%) showed an effect of 50% or more. This is one part of the list.

system: Wolbachia pipientis; experiment: Anti-Wolbachia Cell-Based Screen; format: functional; design: scale not given: in the data most compounds retested in dose-response had high values; settings: 5 µM

| SMILES | Percent Effect [%] |
| --- | --- |
| O=C(c1nc2c(s1)CCCN2C(=O)C1CC1)N1CCCC1 | 12.54 |
| CC(c1nc(C(C)(C)C)no1)N1CCC(N2CCCC2)CC1 (configuration not stated) | -1.947 |
| CNS(=O)(=O)CCn1cc(-c2ccc(NC(C)=O)cc2)nn1 | -17.97 |
| Fc1ccc(CN2CCO[C@H]3[C@H](OCc4ccncc4)CC[C@@H]32)cc1.O=C(O)C(F)(F)F.O=C(O)C(F)(F)F | 140.9 |
| CN(C)c1nccc(N(C)Cc2nc3ccccc3n2C)n1 | -8.65 |
| CC(O)CN1CCN(C(=O)CCOc2ccccc2F)CC1 (configuration not stated) | 109.3 |
| CCS(=O)(=O)N1CCN(CC(F)(F)F)CC1 | 6.417 |
| N#CCCN(C(=O)COC1CCCC1)C1CC1 | -11.78 |
| Fc1ccc(N2CCCN(Cc3ccc(-c4cc[nH]n4)o3)CC2)cc1 | 76.67 |
| CN(CCN1CCOCC1)C(=O)CCc1ccc(C(F)(F)F)cc1 | -5.006 |
| CCc1cccc(C)c1NC(=O)C1CC(=O)N(Cc2ccccn2)C1 (configuration not stated) | 16.74 |
| CNC(=O)c1ccc(CN(C)C(=O)Nc2nnc(C(C)C)s2)cc1 | 109.8 |
| O=C(O)C(F)(F)F.c1csc(CN2CCO[C@H]3[C@H](OCC4CCCC4)CC[C@@H]32)n1 | -7.308 |
| COCC(=O)N[C@H](C)c1onc(-c2ccc(OC)cc2)c1C(=O)O | 9.623 |
| Cc1cccc(OCCNC(=O)C(C)S(=O)(=O)C2CCCC2)c1 (configuration not stated) | -6.282 |
| CC(CNC(=O)NCc1ccco1)CC1(C)OCCO1 (configuration not stated) | 3.835 |
| O=c1c2ccccc2nc2n1CCC2O (configuration not stated) | 1.424 |
| CN(CCOc1ccc(Br)cc1)Cc1cscn1 | -4.62 |
| COc1ccc(Cl)cc1CS(=O)(=O)CC(=O)NC(C)CCC(C)C (configuration not stated) | 2.702 |
| O=C(c1ccnc(-n2cnnc2)c1)N1CCCC2(CCOC2)C1 (configuration not stated) | 13.33 |
| Cn1ccc(C(=O)Nc2cc(F)ccc2OCC2CCCO2)cc1=O (configuration not stated) | 108.3 |
| Cc1cc(C(=O)NCc2cccnc2OC(C)C)no1 | -0.04653 |
| CCOCc1nc2c(c(NC(CC)c3ccncc3)n1)CCNCC2 (configuration not stated) | -23.76 |
| COc1cc(S(=O)(=O)N2CCCc3ccccc32)cc(C(=O)O)c1OC | 4.14 |
| Cc1cc(N2CCC(O)CC2)nc(C2CCCN2C)n1 (configuration not stated) | 110.3 |
| Cc1cc2nc(CO[C@H]3CN(CC4CC4)C[C@H]3F)[nH]c2cc1C | -2.135 |

| SMILES | Percent Effect [%] |
| --- | --- |
| Cc1nc(CN2C(=O)C[C@H]3[C@H]2CCN3C2CCOCC2)cs1.O=C(O)C(F)(F)F | -10.54 |
| O=C(c1coc(-c2ccccc2)n1)N1CCCCC1 | -26.2 |
| CC(=O)NC(C)(C)c1noc(C2(C#N)CCCCC2)n1 | -6.661 |
| Cc1nc(CN2CCN(C(=O)c3sccc3C3CC3)CC2)oc1C | 120.2 |
| Cc1ccccc1CCC1CCCN(Cc2nnc(-c3ccco3)o2)C1 (configuration not stated) | 85.71 |
| CCC(CN1CCCC1)NC(=O)C1(c2cccc(F)c2)CC1.O=C(O)CC(O)(CC(=O)O)C(=O)O (configuration not stated) | 113.9 |
| Cc1noc([C@@H]2C[C@H](NC(=O)C3CCCCC3)CN2C)n1 | -5.582 |
| Cc1n[nH]cc1CNCC1(c2cccc(F)c2)CCOCC1.Cl | 8.493 |
| Cl.O=C(c1ccoc1)N1CCC(NCc2ccccc2Cl)CC1 | -26.85 |
| Cn1ncc(C(=O)OCC2CC(=O)N(c3ccccc3)C2)c1C(F)F (configuration not stated) | -5.382 |
| Cc1cccc2c1nc1n2[C@@H](CNC(=O)CCC(=O)O)COC1 | -14.2 |
| CC(C)(C)c1nc2cc(NC(=O)Cn3ccc(=O)[nH]c3=O)ccc2o1 | -2.056 |
| Cc1nccn1-c1ccc(=O)n(CCNC(=O)Cc2ccccc2)n1 | 251.7 |
| Cc1ccsc1CN(CCN(C)C)C(=O)c1ccccc1C#N | -7.458 |
| CNS(=O)(=O)c1cccc(CNc2nccc(C(F)(F)F)n2)c1 | -7.88 |
| CSc1nccn1-c1cccc(C(=O)NCC2CC2)c1 | -0.4347 |
| CCCNC(=O)c1ccc(S(=O)(=O)NC2(COC)CCCC2)cc1 | -2.263 |
| Fc1ccccc1C1NCCc2cc3c(cc21)OCCO3 (configuration not stated) | 96.06 |
| Cc1ccc(OCc2nc(CNCC3CN(C)CCO3)cs2)cc1 (configuration not stated) | 109.6 |
| O=C(CSc1ccncc1)N1C[C@H]2CC[C@@H]1CN(Cc1cccnc1)C2 | 5.846 |
| Cc1ccc(S(=O)(=O)Nc2ccc(N3CCOCC3)cn2)cc1 | 3.4 |
| Cc1cc(C)n(CC2CCCCN2CC(=O)Nc2ccncc2)n1 (configuration not stated) | 9.261 |
| Clc1cc(Cl)cc(CN2CCC(NCc3cc[nH]n3)CC2)c1 | 16.8 |
| CC(=O)N1CCOCC2(C1)CN(S(C)(=O)=O)CCO2 (configuration not stated) | -9.255 |
| CCn1ccnc1CN1CCN(Cc2ccccn2)CC1C (configuration not stated) | -25.03 |
| O=C(CCCn1cncn1)N1CCC2(CC1)[C@H](O)C[C@@H]2OCCO | -4.804 |

| SMILES | Percent Effect [%] |
| --- | --- |
| O=C(O)C(F)(F)F.O=C(c1ccncc1)N1CCC2(CC1)C(=O)Nc1ccccc12 | -18.03 |
| CCn1cc(CN2CCC(c3nnc(CN(C)C)n3CC)CC2)cn1 | -1.722 |
| COc1cccc(OC)c1CN1CC(=O)N(c2ccc(C)cc2)CC1C (configuration not stated) | 7.242 |
| O=C(c1cc(F)ccc1F)C1CCN(C(=O)c2cnccn2)CC1 | 120.4 |
| O=C1NCCCCC1Sc1ccc(F)cc1F (configuration not stated) | 103.3 |
| CCN(CC)S(=O)(=O)CCNC(=O)c1cc2cccc(F)c2o1 | -15.07 |
| Cc1ccc(C(=O)N2C[C@H]3CCCC(OCc4cccnc4)[C@H]3C2)cn1.O=C(O)C(F)(F)F.O=C(O)C(F)(F)F (some centres not stated) | -3.164 |
| O=C(Cn1cc(-c2ccccc2)ncc1=O)Nc1nnc[nH]1 | -2.785 |
| CCN(CC)c1ncnc2c1CCN(c1ccc(C)nn1)CC2 | 109.1 |
| COc1ccc(C(C(=O)O)N2CCC(O)(c3cccnc3)CC2)cc1Cl (configuration not stated) | 2.828 |
| CNC(=O)c1cccc(CC2COCCN(Cc3ccsc3)C2)n1 (configuration not stated) | 152.2 |
| CC(NS(=O)(=O)N(C)C(C)C)C(=O)N(C)C (configuration not stated) | -8.822 |
| CC(c1ncc(C(C)(C)C)o1)N1CCN(Cc2ccco2)CC1 (configuration not stated) | 19.54 |
| Cc1ccsc1-c1nnc(C2CCN(Cc3ccc(F)cc3)CC2)o1 | -8.577 |
| CC(C)c1noc(CCC(=O)NC(C)c2nnc3n2CCCCC3)n1 (configuration not stated) | -3.569 |
| N#Cc1ccnc(N2CCN(CC(O)c3ccc(F)c(F)c3)CC2)c1 (configuration not stated) | -18.53 |
| Cc1ccc2c(c1)OC1(NC2=O)C(=O)N(C)c2ccccc21 (configuration not stated) | 2.541 |
| Cc1ccc(-n2ccnc2)c(C(=O)NCCOCC2CCCO2)c1 (configuration not stated) | 2.009 |
| Fc1cc(F)cc(CN2CCC(c3cc4ncccc4cn3)CC2)c1 | 115.3 |
| Cc1ccc(NC2CCN(C(=O)c3ccco3)CC2)nn1 | 66.81 |
| COc1ccc(Br)cc1CN(C)c1nc2c(cnn2C)c(=O)[nH]1 | -19.59 |
| CNC(=O)c1ccc(C2CN(C(=O)c3coc(C)n3)CCO2)nc1 (configuration not stated) | 128.9 |
| CC(C)C(=O)NC1CCCN(C(=O)c2ccccc2O)C1 (configuration not stated) | 105 |
| Cc1ccc(N2CCCC(NCc3cscn3)C2)nn1 (configuration not stated) | -5.01 |
| CCc1nccn1-c1cncc(C2CCCN2CC(=O)N2CCCC2)n1 (configuration not stated) | 115.3 |
| Cc1ccc(CC(=O)NCC(O)c2cc(Cl)cc(Cl)c2)cn1 (configuration not stated) | 3.357 |

| SMILES | Percent Effect [%] |
| --- | --- |
| CN(CCN1CCCC1)c1nccc(N2CCN[C@H]3CS(=O)(=O)C[C@H]32)n1 | -5.82 |
| CC(C)N(Cc1ccc(C#N)cc1)C(=O)NCCNc1ncccn1 | -6.799 |
| CC(=O)N1CCCC2(CCN(C(=O)c3nn(C)c4ccccc34)CC2)C1 | -40.55 |
| CCCC1(CO)CCCN(Cc2nccs2)C1 (configuration not stated) | -16.5 |
| Cc1nn(C)c(Cl)c1C1CCCN1C(=O)c1ccc(C(N)=O)cn1 (configuration not stated) | 118.3 |
| O=C(O)C(F)(F)F.O=C(c1ncccn1)N1C[C@H]2CCC[C@@]2(COCc2cccnc2)C1 | 0.3809 |
| O=C(c1coc2ccccc12)N1CCCC1 | 2.375 |
| Cn1c(CC2CCS(=O)(=O)C2)nnc1SCCOc1cccc(Cl)c1 (configuration not stated) | -0.5002 |
| CCCN(Cc1cnn(C)c1)CC1CCCN(S(C)(=O)=O)C1 (configuration not stated) | -6.058 |
| CN(C)CCN(C)S(=O)(=O)Cc1ccc(Br)cc1 | -1.249 |
| CCCNC(=O)CN1CCOC(c2ccc(Br)cc2)C1 (configuration not stated) | -1.206 |
| Cc1nc(CNCC2CCCN2c2cccnn2)oc1C (configuration not stated) | -10.17 |
| COC(=O)CCC(=O)N(C/C=C/c1ccccc1)CCO | -11.86 |
| Cc1ccc(CN2CCCC3(CCN(Cc4ccoc4)CC3)C2)cc1.O=C(O)C(F)(F)F.O=C(O)C(F)(F)F | 12.66 |
| Cc1ccc(CNC(=O)Nc2cc(C(F)(F)F)c[nH]c2=O)cn1 | 3.357 |
| COc1ccc(NC(=O)C(c2ccc(OC)cc2)N2CCOCC2)cc1 (configuration not stated) | 109.2 |
| c1ccc(CNC2CCc3ncnn3C2)nc1 (configuration not stated) | -4.327 |
| O=C(O)c1csc(S(=O)(=O)N2CCCc3ccc(F)cc32)c1 | -8.72 |
| CC(C)(C)n1ncc2c(=O)n(CC(=O)NCc3ccccc3)cnc21 | 3.953 |
| CCOC1CCC2(CCN(C(=O)c3c[nH]cn3)CC2)c2ccccc21 (configuration not stated) | 107.8 |
| O=C1OCCN1c1cccc(CNCc2cc(F)ccc2F)c1 | 6.854 |
| Cc1ccc(CN(C)C(=O)CNC(=O)N2CCc3ccccc3C2)o1 | 79.51 |
| O=S(=O)(Nc1cnn(C2CCOCC2)c1)c1ccc2c(c1)CCO2 | -1.173 |
| CC(CN1CCOCC1)NC(=O)c1cccc2cn[nH]c12 (configuration not stated) | 6.229 |
